Screening results (PubChem)
Most compounds without a hit are left out; they make up all but 3.5% or so of the library.
Anthrax LF inh2 = anthrax lethal factor protease inhibition | inhibition, % at 10 µM | P15917 | multiplex microsphere protease cleavage assay, LF | actives 0.12% (n = 360,000) | AID 588501; note: plate controls were buffer without enzyme for full effect and enzyme alone for no effect
Autofluor counter = compound fluorescence in toxin protease inhibitor counterscreen; actives 3.1% (n = 360,000); compound autofluorescence counterscreen, microsphere flow cytometry; active compounds read high; fluorescence intensity (concentration not given with the values); in the data active = fluorescence intensity above about 16000; inconclusive = no clear call, values can overlap the other calls
BoNT-A LC inh2 = blocks Botulinum neurotoxin A light chain protease. multiplex microsphere protease substrate cleavage, flow cytometry. inhibition, % at 10 µM. actives 0.17% (n = 360,000). AID 588499; note: plate controls were buffer without enzyme for full effect and enzyme alone for no effect
BoNT-F LC inh = blocks Botulinum neurotoxin F light chain protease | actives 0.22% (n = 360,000) | AID 588497 | inhibition, % at 10 µM | Multiplex microsphere protease cleavage assay, flow cytometry; in the data active = inhibition above about 35%, passing the limit was not always enough; inconclusive = no clear call, values can overlap the other calls; note: plate controls were buffer without enzyme for full effect and enzyme alone for no effect
Numbers without * were called inactive; ? = inconclusive. Cut-off read from the data, not from the text of the source, unless noted: active = inhibition above about 30%; inconclusive = no clear call, values can overlap the other calls; inactive = below that.

SMILES	Anthrax LF inh2	Autofluor counter	BoNT-A LC inh2	BoNT-F LC inh
COc1ccc(N(CC(=O)NC2CCCC2)C(=O)Cn2nnc(-c3ccc(F)cc3)n2)cc1OC	-3.9	15949	1.1	3.0
CNC(=S)NC(CC(=O)OC)c1ccc2c(c1)OCO2 (stereo not drawn)	0.5	3693	-0.3	2.5
CC(C)(C(=O)N1CCC1(C)C(=O)NC1Cc2ccccc2C1)c1ccccc1 (stereo not drawn)	-3.1	3436	-0.2	2.6
COc1ccc(-c2nc3nc(C)cc(=O)n3[nH]2)cc1	-3.0	5733	0.3	-1.3
CCCCCCN1C[C@@H](n2cc(COC(=O)c3ccccc3)nn2)[C@H](O)C[C@@H]1c1ccc(Cl)cc1	-4.3	3767	0.2	1.6
Cc1cc(C)n(-c2nnc3c4ccccc4n(C)c3n2)n1	?	3781	-4.9	-19.5
CC1CC(c2ccccc2)n2nc(NC(=O)c3ccco3)nc2N1 (stereo not drawn)	0.0	3609	1.8	?
CCOC(=O)C1=NNC2C(=O)N(Cc3ccccc3)C(=O)C12 (stereo not drawn)	0.6	4841	?	?
Nn1c(SCC(=O)Nc2ccc(F)cc2)nnc1C1CCCCC1	-4.6	21577*	?	2.8
Cc1ccc(C)c(NC(=O)c2ccccn2)c1	-0.4	20724*	?	0.5
Cc1ccc(CNc2ncc(-c3ccc4c(c3)OCO4)n2C)cc1	-3.8	22743*	0.6	0.8
c1csc(-c2ncc3ccccn23)c1	15.2	3405	14.0	20.6
C/C(Cn1cnc([N+](=O)[O-])n1)=N\NC(=O)c1cccc(F)c1	0.2	4265	-0.3	36.4*
CCc1ccc(C(=O)CCC(=O)Nc2cccc(S(=O)(=O)N3CCCCC3)c2)cc1	2.7	4333	5.1	?
CC(C)CNC(=O)C1C2C=CC(C2)C1C(=O)O (stereo not drawn)	2.8	20356*	?	-1.5
COc1cccc(C(=O)N(CN2CCCC2=O)c2cccc(Cl)c2)c1	10.4	6225	-0.9	-7.9
CNC(=O)COC(=O)c1nc(-n2nc(C)cc2C)ccc1Cl	-0.1	24164*	-0.8	-2.8
COc1ccc(C(=O)CC(=O)Nc2ccc([N+](=O)[O-])cc2)cc1	8.9	3498	-1.1	-18.7
CC(=O)Nc1ccc(S(=O)(=O)N2CCN(CC(O)COc3ccc4ccccc4c3)CC2)cc1 (stereo not drawn)	-0.7	23688*	?	1.7
COc1cccc(CC(C(=O)Nc2cc(C)ccc2C)c2nn[nH]n2)c1OC (stereo not drawn)	0.6	22565*	0.6	0.5
Cc1cccc([C@@H]2[C@@H]3C(=O)N(Cc4ccccc4)C(=O)[C@@H]3[C@]3(Cc4ccccc4)C(=O)N(c4ccc(C(F)(F)F)cc4)C(=O)N23)c1	-3.5	3436	0.1	-7.7
CCOC(=O)N1CCN(C(=O)CSCC(=O)Nc2nc(-c3ccc4c(c3)OCO4)cs2)CC1	-6.1	19205*	2.1	1.5
Cc1ccc(S(=O)(=O)N2CCCC2)cc1S(=O)(=O)N1CCCC1	-1.5	3696	0.8	22.7
N#CCSc1nc2cc(C(=O)N3CCC(C(N)=O)CC3)ccc2c2nc3ccccc3n12	0.0	20618*	2.4	1.4
CCOC(=O)C1CCCN(CC(=O)Nc2c(C(=O)OC)[nH]c3ccc(Br)cc23)C1 (stereo not drawn)	-4.6	3137	0.3	-2.7
SMILES	Anthrax LF inh2	Autofluor counter	BoNT-A LC inh2	BoNT-F LC inh
COc1ccc(-c2nc3ccccn3c2Cl)cc1	1.7	3253	-1.0	1.0
CC(=NCCN1CCCCC1)c1c(O)n(-c2ccc(Cl)cc2)c(=O)[nH]c1=O	-3.5	24548*	-4.8	-5.0
O=C(Nc1cccc(-c2cn3cccnc3n2)c1)c1ccc2c(c1)OCO2	-5.2	19449*	?	12.2
CCN1CCN(CC(O)COCc2ccccc2)CC1 (stereo not drawn)	0.4	2440	0.6	3.6
CCOc1ccc(N2CC(C(=O)Nc3ccc(S(=O)(=O)N4CCOCC4)cc3)CC2=O)cc1 (stereo not drawn)	0.8	23130*	?	-0.6
Cc1ccc(C(=O)O/N=C/c2c(N3CCOCC3)n(C)c3ccccc23)cc1	-9.8	5928	-1.1	-24.6
O=C(c1cccs1)c1coc2ccc(O)c(CN(CCO)CCO)c12	-0.5	21865*	2.3	10.0
COc1ccc(C(C)=NOC(=O)c2c(-c3ccccc3Cl)noc2C)cc1CN1CCOCC1	0.8	3893	0.0	-6.0
Cc1c(NC(=O)c2ccc(Br)s2)c(=O)n(-c2ccccc2)n1C	-6.0	4339	-0.5	-3.4
CC(=O)Nc1cc(-c2cccc(F)c2)cn2c(-c3ccccc3)cnc12	-1.5	4087	0.2	-0.2
O=C(C/C=N\OCc1ccc([N+](=O)[O-])cc1)Nc1ccc(Br)cc1	0.5	4566	-0.4	-1.0
COc1ccccc1NC(=O)CSc1nnc(CC(=O)Nc2cccc(C(F)(F)F)c2)n1C	-1.4	20559*	-3.1	-5.1
CC(C)c1ccc(NC(=O)C(c2ccccc2)N(Cc2ccco2)C(=O)CC2NC(=O)NC2=O)cc1 (stereo not drawn)	-0.2	3175	-0.3	-1.5
NC(=O)c1ccccc1NC(=O)NC1CCCCC1	-3.3	22128*	?	-1.0
COc1ccc(-c2nc(C3CCCCC3)no2)cc1OC	0.6	22056*	0.9	1.6
O=S1(=O)CCC(N2CCOCC2)C1 (stereo not drawn)	-3.6	23902*	?	-3.6
CC(=O)c1c(C(C)=O)c(C)n(-c2ccc(C)c(NC(=O)c3ccccc3Cl)c2)c1C	-4.1	16183*	0.2	-0.3
Clc1ccc(-n2ncc3c(NCCN4CCOCC4)ncnc32)cc1	2.2	3403	1.4	19.6
CC(C)CCN1C(=O)CCC1(C)C(=O)NC1CCCCCCC1 (stereo not drawn)	-1.0	23125*	-0.3	-0.9
CCOC(=O)c1nn(-c2ccccc2)c(=O)cc1SC(C)C	-0.9	11481	-0.2	1.6
CC(=O)c1ccc(S(=O)(=O)Nc2cc3c(cc2C(C)=O)OCO3)cc1	1.3	4547	-0.7	-2.7
Cc1ccc(CC(=O)Nc2cccc(C(=O)Nc3c(C)n(C)n(-c4ccccc4)c3=O)c2)cc1C	-4.7	4128	-0.5	-7.4
CC(C)CC(NC(=O)C1CCC(C)CC1)C(=O)NCCN1CCOCC1 (stereo not drawn)	-3.8	3723	-2.1	-10.1
CCCCc1ccc(NC=C2C(=O)OC3(CCCCC3)OC2=O)cc1	0.1	3444	0.2	-8.0
O=C(Nc1ccccc1Cl)c1c(F)c(F)c(F)c(F)c1F	8.5	3233	-0.8	-6.4
SMILES	Anthrax LF inh2	Autofluor counter	BoNT-A LC inh2	BoNT-F LC inh
COc1ccc(-c2cn3c(C)c(C(=O)NC(C)C)sc3n2)cc1	-7.9	23094*	-1.1	-1.6
COC(=O)Cn1cnc2ccccc2c1=O	2.8	2392	0.5	-2.0
O=C(c1ccc(S(=O)(=O)N2CCOCC2)cc1)N1CCCc2ccccc21	1.5	17398*	-1.6	-2.9
Cc1nnc(SCC(=O)NCc2ccccc2)[nH]c1=O	-0.9	17403*	-3.0	-5.7
Cc1nn(C2CCOC(C)(C)C2)c2c1C(c1ccc(OC(C)C)cc1)SCC(=O)N2 (stereo not drawn)	0.0	21930*	0.0	-1.5
Clc1ccccc1OCCCCN1CCCC1	-4.9	20741*	8.6	6.7
O=C(CNC(=O)c1cccs1)Nc1cccc(S(=O)(=O)N2CCOCC2)c1	3.8	4355	6.6	0.3
CC1(C)CC(N=Cc2c(O)n(Cc3ccc4c(c3)OCO4)c(=O)c3ccccc23)CC(C)(C)N1	-8.8	4397	-1.3	-6.7
Cc1ccc(CONC(=O)c2ccc(C)cc2)cc1	4.0	3744	1.6	9.2
